Calls of active or inactive are those of the source. How the source made its calls: active means hit-call score of the fitted dose curve at least 0.9, where 1 is the maximum; inactive means score below 0.9.
How the values were obtained:
[1] = read-out: Human Leukocyte Antigen - DR isotype (HLADR), HLA-DRA (gene 3122); assay: BSK_CASM3C_HLADR: BioMAP Diversity Plus: CASM3C Assay for Human Leukocyte Antigen - DR isotype (HLADR) Biomarker Activity (AID 2283043); conditions: primary human coronary artery smooth muscle cells; actives raise or lower the signal;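 further: cell-surface HLA-DR protein level quantified by ELISA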
[2] = read-out: Macrophage colony-stimulating factor (MCSF), CSF1 (gene 1435); assay: BSK_CASM3C_MCSF: BioMAP Diversity Plus: CASM3C Assay for Macrophage colony-stimulating factor (MCSF) Biomarker Activity (AID 2283044); conditions: primary human coronary artery smooth muscle cells; actives raise or lower the signal;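 further: M-CSF protein amount quantified by ELISA after 24 h exposure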
[3] = read-out: Low-density lipoprotein receptor (LDLR), LDLR (gene 3949); assay: BSK_CASM3C_LDLR: BioMAP Diversity Plus: CASM3C Assay for Low-density lipoprotein receptor (LDLR) Biomarker Activity (AID 2283045); conditions: primary human coronary artery smooth muscle cells; actives raise or lower the signal;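 further: LDLR protein level on the cell surface quantified by ELISA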
[4] = read-out: Monocyte Chemoattractant Protein-1 (MCP1), CCL2 (gene 6347); assay: BSK_CASM3C_MCP1: BioMAP Diversity Plus: CASM3C Assay for Monocyte Chemoattractant Protein-1 (MCP1) Biomarker Activity (AID 2283046); conditions: primary human coronary artery smooth muscle cells; actives raise or lower the signal;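 further: MCP-1 level quantified by ELISA 24 h after dosing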
[5] = BSK_CASM3C_Proliferation: Cell Proliferation Assessment in the BioMAP Diversity Plus: CASM3C Assay (AID 2283047); conditions: primary human coronary artery smooth muscle cells;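 further: sulforhodamine B total protein stain as relative cell number at 560 nm; sub-confluent cells exposed 48 h before staining; fitted both ways against DMSO so gain or loss of cell number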
[6] = read-out: Monokine induced gamma interferon (MIG), CXCL9 (gene 4283); assay: BSK_CASM3C_MIG: BioMAP Diversity Plus: CASM3C Assay for Monokine induced gamma interferon (MIG) Biomarker Activity (AID 2283048); conditions: primary human coronary artery smooth muscle cells; actives raise or lower the signal;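 further: MIG protein level measured by ELISA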
[7] = read-out: serum amyloid A (SAA), SAA1 (gene 6288); assay: BSK_CASM3C_SAA: BioMAP Diversity Plus: CASM3C Assay for serum amyloid A (SAA) Biomarker Activity (AID 2283049); conditions: primary human coronary artery smooth muscle cells; actives raise or lower the signal;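 further: SAA protein level quantified by ELISA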
[8] = BSK_CASM3C_SRB: Viability Assessment in the BioMAP Diversity Plus: CASM3C Assay (AID 2283050); conditions: primary human coronary artery smooth muscle cells;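 further: total protein by SRB staining as cytotoxicity measure in parallel cultures; cells exposed to compound for 24 h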
[9] = read-out: Thrombomodulin, THBD (gene 7056); assay: BSK_CASM3C_Thrombomodulin: BioMAP Diversity Plus: CASM3C Assay for Thrombomodulin Biomarker Activity (AID 2283051); conditions: primary human coronary artery smooth muscle cells; actives raise or lower the signal;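 further: thrombomodulin protein level measured by ELISA 24 h after dosing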
[10] = read-out: Tissue Factor, F3 (gene 2152); assay: BSK_CASM3C_TissueFactor: BioMAP Diversity Plus: CASM3C Assay for Tissue Factor Biomarker Activity (AID 2283052); conditions: primary human coronary artery smooth muscle cells; actives raise or lower the signal;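 further: cell surface tissue factor protein level read by ELISA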
[11] = read-out: Interferon-gamma inducible Protein 10 (IP10), CXCL10 (gene 3627); assay: BSK_hDFCGF_IP10: BioMAP Diversity Plus: hDFCGF Assay for Interferon-gamma inducible Protein 10 (IP10) Biomarker Activity (AID 2283053); conditions: primary human foreskin fibroblasts; actives raise or lower the signal
Summary of the method: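 Cells: human dermal foreskin fibroblasts. Exposure: 24 h post-dosing. Detection: IP-10 ELISA, with values expressed against DMSO controls and fitted in both directions.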

[12] = read-out: Urokinase-type plasminogen activator receptor (uPAR), PLAUR (gene 5329); assay: BSK_CASM3C_uPAR: BioMAP Diversity Plus: CASM3C Assay for Urokinase-type plasminogen activator receptor (uPAR) Biomarker Activity (AID 2283054); conditions: primary human coronary artery smooth muscle cells; actives raise or lower the signal;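 further: cell-surface uPAR protein level quantified by ELISA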
[13] = read-out: Vascular cell adhesion molecule 1 (VCAM1), VCAM1 (gene 7412); assay: BSK_CASM3C_VCAM1: BioMAP Diversity Plus: CASM3C Assay for Vascular cell adhesion molecule 1 (VCAM1) Biomarker Activity (AID 2283055); conditions: primary human coronary artery smooth muscle cells; actives raise or lower the signal;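 further: VCAM-1 protein level quantified by ELISA on the cells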
[14] = read-out: Collagen III, COL3A1 (gene 1281); assay: BSK_hDFCGF_CollagenIII: BioMAP Diversity Plus: hDFCGF Assay for Collagen III Biomarker Activity (AID 2283056); conditions: primary human foreskin fibroblasts; actives raise or lower the signal
Summary of the method: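 ELISA read-out of collagen III from human skin fibroblast cultures sampled 24 h post-dosing. Values were derived by bidirectional fitting relative to the DMSO vehicle control.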

[15] = read-out: Epidermal growth factor receptor (EGFR), EGFR (gene 1956); assay: BSK_hDFCGF_EGFR: BioMAP Diversity Plus: hDFCGF Assay for Epidermal growth factor receptor (EGFR) Biomarker Activity (AID 2283057); conditions: primary human foreskin fibroblasts; actives raise or lower the signal
Summary of the method: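 Dosing human primary skin fibroblasts, then measuring surface EGFR by ELISA at 24 h, gives the endpoint; gains and losses relative to DMSO were fitted in both directions.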

[16] = read-out: Interleukin-8 (IL8), CXCL8 (gene 3576); assay: BSK_hDFCGF_IL8: BioMAP Diversity Plus: hDFCGF Assay for Interleukin-8 (IL8) Biomarker Activity (AID 2283058); conditions: primary human foreskin fibroblasts; actives raise or lower the signal
Summary of the method: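 Cells used are human skin primary fibroblasts. Chemical is added, cultures run 24 h, then IL-8 is quantified by ELISA, and gain or loss versus DMSO control is fitted in both directions.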

[17] = BSK_hDFCGF_Proliferation: Cell Proliferation Assessment in the BioMAP Diversity Plus: hDFCGF Assay (AID 2283059); conditions: primary human foreskin fibroblasts;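 further: curves fitted for both rise and fall of signal versus DMSO baseline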
Summary of the method: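 Primary human foreskin fibroblasts, sub-confluent; […]; 10% TCA fix, 0.1% SRB stain, A560 total protein. Gain/loss fitted bidirectionally vs DMSO control.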

[18] = read-out: Macrophage colony-stimulating factor (MCSF), CSF1 (gene 1435); assay: BSK_hDFCGF_MCSF: BioMAP Diversity Plus: hDFCGF Assay for Macrophage colony-stimulating factor (MCSF) Biomarker Activity (AID 2283060); conditions: primary human foreskin fibroblasts; actives raise or lower the signal
Summary of the method: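 Primary human foreskin fibroblasts dosed with chemical; 24 h later, M-CSF quantified by ELISA; curves fitted in both directions vs DMSO negative control.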

[19] = BSK_hDFCGF_SRB: Viability Assessment in the BioMAP Diversity Plus: hDFCGF Assay (AID 2283061); conditions: primary human foreskin fibroblasts;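 further: cells exposed to compound for 24 h before the read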
Summary of the method: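 Readout is SRB absorbance at 560 nm, reflecting total protein in parallel cultures of human foreskin fibroblasts harvested 24 h after chemical dosing. Activity was fitted bidirectionally relative to DMSO.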

[20] = read-out: TIMP metallopeptidase inhibitor 1 (TIMP1), TIMP1 (gene 7076); assay: BSK_hDFCGF_TIMP1: BioMAP Diversity Plus: hDFCGF Assay for TIMP metallopeptidase inhibitor 1 (TIMP1) Biomarker Activity (AID 2283062); conditions: primary human foreskin fibroblasts; actives raise or lower the signal
Summary of the method: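 Human skin fibroblasts (primary), hDFCGF system; compound exposure 24 h; TIMP-1 by ELISA; bidirectional fit vs DMSO negative control; overt cytotoxicity by SRB in parallel wells.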

Measured: AC50

COC(=O)CCC(=O)OC
inactive: all assays above

CC(=O)S[C@H](C(=O)N[C@H]1Cc2ccccc2[C@H]2CCC[C@@H](C(=O)O)N2C1=O)C(C)C
active: [1] 3.97 µM
inactive: all other assays above

CC(=O)OC1CC(C)OC(C)O1 (stereo not given)
inactive: all assays above

Cc1occc(=O)c1O
inactive: all assays above

Nc1nc(Cl)nc2c1ncn2[C@H]1C[C@H](O)[C@@H](CO)O1
active: [5] 0.54 µM | [17] 0.147 µM | [18] 1.01 µM
inactive: all other assays above

CCCCCCCCCCCCCCCCO
active: [17] 6.73 µM
inactive: all other assays above

O=C(N[C@@H](c1ccccc1)[C@@H]1CCCCN1)c1cccc(C(F)(F)F)c1Cl
active: [3] 15.4 µM | [5] 30.3 µM | [8] 30.9 µM | [11] 10.5 µM | [17] 28.7 µM
inactive: all other assays above

C#CC(O)C(CC)CCCC (stereo not given)
active: [5] 37 µM
inactive: all other assays above

NCCOCCOCCN
active: [17] 14.6 µM
inactive: all other assays above

CC(=O)CC(c1ccccc1)c1c(O)c2ccccc2oc1=O (stereo not given)
inactive: all assays above

CCN(CC)CCOc1ccc(C(=C(Cl)c2ccccc2)c2ccccc2)cc1
active: [1] 23.9 µM | [2] 26.2 µM | [3] 30.6 µM | [4] 33 µM | [5] 15 µM | [6] 31.5 µM | [7] 25.9 µM | [8] 28 µM | [10] 31.8 µM | [11] 14.4 µM | [12] 31.1 µM | [13] 31.6 µM | [14] 12.1 µM | [16] 13 µM | [17] 0.123 µM | [18] 10.4 µM | [19] 11.6 µM | [20] 13.6 µM
inactive: [9] | [15]

CSc1ccc(Oc2ccc(S(N)(=O)=O)cc2CN(C)C)cc1C
active: [5] 20 µM | [17] 20 µM
inactive: all other assays above

NC(=Nc1ccccc1)Nc1ccccc1
active: [2] 3.97 µM | [17] 30.3 µM | [18] 9.15 µM
inactive: all other assays above
